From PubChem BioAssay
Values without a mark were called inactive. Entries that show only a call come without a potency. For some of these results: Potency and affinity values are given separately. Activity calls are given as the source filed them. Unless noted, no rule for the calls is given here.

Legend:
[1] = antimalarial activity against Dd2 strain (AID 2302;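 active = growth inhibition above 50% at the single 2 µM test dose, taken to imply half-maximal potency below 2 µM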); settings: P. falciparum Dd2 in RBCs, LDH growth readout, 72 h; at 2 µM; hits give high values
[2] = human hepatoma cell viability loss – ATP luminescence, cytotoxicity control for P. falciparum antimalarial project, primary screen (AID 2303;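 active = inhibition above 50%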); settings: HepG2 viability, 24-48 h, at 10 µM, hits give high values
[3] = molecular target: L-lactate dehydrogenase (Plasmodium falciparum (isolate CDC / Honduras)) (UniProt Q27743); test: PfLDH activity inhibition – cell lysate, 3D7 strain, counter-screen for P. falciparum growth inhibition project (AID 2304); settings: P. falciparum 3D7 crude extract, LDH APAD/NBT absorbance; at 2 µM; hits give high values
[4] = inhibition of 3D7 malaria parasite growth – strain 3D7 (AID 2306); settings: P. falciparum 3D7 erythrocytic growth, LDH absorbance, 72 h; at 2 µM; hits give high values
[5] = molecular target: Calcium-dependent protein kinase 1 (Plasmodium falciparum (isolate 3D7)) (UniProt P62344); test: PfCDPK1 kinase inhibitors, biochemical, TCAMS library (AID 1159585; cut-off not given, nearly all actives have IC50 up to about 0.98 µM;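 also: inhibitors leave more ATP so luminescence rises with inhibition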); settings: recombinant PfCDPK1, Kinase-Glo ATP depletion luminescence
[6] = molecular target: Plasmodium falciparum protein kinase 6 (PK6, PF3D7_1337100) (UniProt Q8IDW1); test: PfPK6 kinase inhibitors, biochemical, TCAMS library (AID 1159586); settings: recombinant PfPK6, Kinase-Glo ATP depletion luminescence
[7] = molecular target: Protein kinase 7 (PK7), Plasmodium falciparum 3D7 (PF3D7_0213400) (UniProt Q7YTF7); test: inhibition of Plasmodium PK7 catalytic activity – biochemical, TCAMS antimalarial set, Kinase-Glo luminescence (AID 1159587); settings: recombinant PfPK7, Kinase-Glo ATP depletion luminescence
[8] = molecular target: Calcium-dependent protein kinase 4 (Plasmodium falciparum (isolate 3D7)) (UniProt Q8IBS5); test: PfCDPK4 kinase inhibitors, biochemical, TCAMS library (AID 1159588; cut-off not given, nearly all actives have IC50 up to about 0.91 µM); settings: recombinant PfCDPK4, Kinase-Glo ATP depletion luminescence
Chain of Calcium-dependent protein kinase 4 (Plasmodium falciparum (isolate 3D7)) (Q8IBS5 whole entry, looked up): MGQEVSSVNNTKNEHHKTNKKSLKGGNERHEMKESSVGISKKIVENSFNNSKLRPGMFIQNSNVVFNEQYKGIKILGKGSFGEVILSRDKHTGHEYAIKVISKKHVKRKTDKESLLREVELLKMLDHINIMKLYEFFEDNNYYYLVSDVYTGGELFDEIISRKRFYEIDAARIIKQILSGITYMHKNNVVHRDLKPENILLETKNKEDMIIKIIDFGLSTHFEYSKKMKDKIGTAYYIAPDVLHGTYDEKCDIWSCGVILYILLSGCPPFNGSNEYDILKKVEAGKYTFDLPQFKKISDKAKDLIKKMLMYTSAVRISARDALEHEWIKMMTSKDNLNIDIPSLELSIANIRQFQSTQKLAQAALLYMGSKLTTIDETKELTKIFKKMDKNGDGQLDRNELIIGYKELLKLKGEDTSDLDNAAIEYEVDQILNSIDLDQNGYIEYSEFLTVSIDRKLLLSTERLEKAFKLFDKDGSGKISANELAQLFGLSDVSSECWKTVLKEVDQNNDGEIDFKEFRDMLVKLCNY

Chain of Plasmodium falciparum protein kinase 6 (PK6, PF3D7_1337100) (Q8IDW1 1-305): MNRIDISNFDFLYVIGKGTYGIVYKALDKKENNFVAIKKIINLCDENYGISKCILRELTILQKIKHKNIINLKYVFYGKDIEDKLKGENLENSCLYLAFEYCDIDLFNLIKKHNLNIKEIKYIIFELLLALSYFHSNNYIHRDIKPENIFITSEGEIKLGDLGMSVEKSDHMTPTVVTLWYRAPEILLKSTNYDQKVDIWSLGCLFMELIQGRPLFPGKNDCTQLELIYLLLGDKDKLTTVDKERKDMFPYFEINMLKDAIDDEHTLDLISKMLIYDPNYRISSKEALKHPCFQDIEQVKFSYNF
Chain of Calcium-dependent protein kinase 1 (Plasmodium falciparum (isolate 3D7)) (P62344 whole entry, looked up): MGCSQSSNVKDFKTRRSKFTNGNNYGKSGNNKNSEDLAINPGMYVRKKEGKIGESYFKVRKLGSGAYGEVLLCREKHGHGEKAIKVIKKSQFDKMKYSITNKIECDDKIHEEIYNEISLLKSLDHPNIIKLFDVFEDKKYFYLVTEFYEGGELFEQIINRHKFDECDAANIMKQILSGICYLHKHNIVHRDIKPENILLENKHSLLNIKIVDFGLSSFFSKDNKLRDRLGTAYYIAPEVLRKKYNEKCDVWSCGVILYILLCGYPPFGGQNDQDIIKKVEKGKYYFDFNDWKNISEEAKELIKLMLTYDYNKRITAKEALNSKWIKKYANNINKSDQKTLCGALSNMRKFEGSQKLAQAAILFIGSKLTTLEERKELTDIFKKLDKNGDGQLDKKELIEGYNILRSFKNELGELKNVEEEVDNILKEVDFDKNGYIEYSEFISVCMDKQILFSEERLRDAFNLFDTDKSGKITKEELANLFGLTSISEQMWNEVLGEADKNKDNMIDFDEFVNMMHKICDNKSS
Chain of Protein kinase 7 (PK7), Plasmodium falciparum 3D7 (PF3D7_0213400) (Q7YTF7 1-343): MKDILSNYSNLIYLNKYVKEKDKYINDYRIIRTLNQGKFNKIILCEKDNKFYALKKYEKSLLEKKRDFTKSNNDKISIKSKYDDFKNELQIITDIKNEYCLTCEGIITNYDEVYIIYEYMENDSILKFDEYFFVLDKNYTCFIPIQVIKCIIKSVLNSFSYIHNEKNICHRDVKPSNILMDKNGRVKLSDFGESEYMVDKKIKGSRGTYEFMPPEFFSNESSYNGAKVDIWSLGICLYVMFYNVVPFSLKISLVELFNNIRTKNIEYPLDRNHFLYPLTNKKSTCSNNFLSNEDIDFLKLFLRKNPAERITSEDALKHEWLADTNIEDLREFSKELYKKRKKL
Chain of L-lactate dehydrogenase (Plasmodium falciparum (isolate CDC / Honduras)) (Q27743 whole entry, looked up): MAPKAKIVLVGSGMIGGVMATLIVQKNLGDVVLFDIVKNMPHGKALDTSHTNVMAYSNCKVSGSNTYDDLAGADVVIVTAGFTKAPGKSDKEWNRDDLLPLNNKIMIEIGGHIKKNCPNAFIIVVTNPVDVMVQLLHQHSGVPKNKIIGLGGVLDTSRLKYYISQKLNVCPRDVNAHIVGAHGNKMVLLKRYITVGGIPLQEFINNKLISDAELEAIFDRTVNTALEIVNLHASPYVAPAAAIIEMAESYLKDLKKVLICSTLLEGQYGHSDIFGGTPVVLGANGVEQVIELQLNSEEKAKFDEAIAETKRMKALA

SMILES | growth inhibition [1] | inhibition [2] [%] | inhibition [3] [%] | growth inhibition [4] | outcome [5] | outcome [6] | outcome [7] | outcome [8]
Cc1ccc(N2CCN(CCCCNC(=O)c3ccc(NC(=O)c4ccc(Cl)cc4)cc3)CC2)c(C)c1 | 20% | 30 | 7 | 95% (active) | inactive | inactive | inactive | inactive
Nc1nccc2ccc(-c3cccc(O)c3)cc12 | 71% (active) | 43 | 7 | 95% (active) | inactive | inactive | inactive | inactive
NCC1CCCN1Cc1cccc(-c2cccc(-c3nc4ccc(F)cc4[nH]3)c2)c1 (stereo not given) | 65% (active) | 10 | 5 | 101% (active) | inactive | inactive | inactive | inactive
Cc1c(CNCCCNc2cc(=O)c3ccccc3[nH]2)sc(C(F)=C(F)F)c1Br | 18% | 7 | -2 | 94% (active) | inactive | inactive | inactive | inactive
Cc1ccc(Nc2nccc(NCC(O)c3cccc(F)c3)n2)cc1 (stereo not given) | 26% | 24 | -7 | 95% (active) | inactive | inactive | inactive | inactive
Cc1nc(-c2cccc(C(=O)NC3CCC(CCN4CCc5ccc(-c6cccnc6)cc5CC4)CC3)c2)no1 (stereo not given) | 4% | 17 | -1 | 98% (active) | inactive | inactive | inactive | inactive
COc1ccc2nc(C)cc(Nc3ccc(Oc4ccc(Cl)cc4)c(Cl)c3)c2c1 | 100% (active) | 48 | -2 | 101% (active) | inactive | inactive | inactive | inactive
Cn1c(Cc2ccccc2)nnc1Sc1ccc(C#N)c([N+](=O)[O-])c1 | 29% | -5 | -5 | 93% (active) | inactive | inactive | inactive | inactive
O=C(/C=C/c1ccccc1O)NCCCCCN1CCC(c2c[nH]c3ccccc23)CC1 | 1% | 7 | -5 | 95% (active) | inactive | inactive | inactive | inactive
CN(C)CCOc1cc(O)c2c(c1)OC(C)(C)C=C2c1cccs1 | 10% | 29 | -2 | 99% (active) | inactive | inactive | inactive | inactive
COc1cc2sc(=NC(=O)c3cccc([N+](=O)[O-])c3)n(C)c2cc1OC | 79% (active) | 5 | -3 | 92% (active) | inactive | inactive | inactive | inactive
N#Cc1ccc(N2CCN(Cc3cccc(-c4cccc(-c5nc6ccc(F)cc6[nH]5)c4)c3)CC2)nc1 | 52% (active) | 26 | 3 | 90% (active) | inactive | inactive | inactive | inactive
COc1cccc(C2C(C(=O)Nc3ccccc3)=C(C)N=c3s/c(=C\c4ccc(O)cc4)c(=O)n32)c1 (stereo not given) | 97% (active) | 15 | 6 | 97% (active) | inactive | inactive | inactive | inactive
COc1cc(NC(=O)Nc2cccc3ccccc23)c(OC)cc1Cl | 71% (active) | -12 | 3 | 97% (active) | inactive | inactive | inactive | inactive
COc1ccc(C2=CCN(c3ccc(Cl)c(Cl)c3)C2=O)cc1OCCN1CCCCC1 | 99% (active) | 19 | -2 | 97% (active) | inactive | inactive | inactive | inactive
COc1ccc(O)c(C(=O)c2cc(C#N)c(=O)n(-c3ccc(Oc4ccccc4)cc3)c2)c1 | 20% | 22 | 5 | 97% (active) | inactive | inactive | inactive | inactive
COc1cc(OC)c2c(C)cc(NCCCn3ccnc3)nc2c1 | 22% | 6 | -2 | 102% (active) | inactive | inactive | inactive | inactive
CCOC(=O)N/N=C/[C@H](CCc1ccccc1)NC(=O)[C@H](CC(C)C)NC(=O)c1cc2cccc(OC)c2o1 | 58% (active) | 3 | 2 | 84% (active) | inactive | inactive | inactive | inactive
NCC1CCCN1Cc1cccc(-c2ccc(-c3nc4ccc(C(F)(F)F)cc4[nH]3)s2)c1 (stereo not given) | 96% (active) | 17 | -3 | 102% (active) | inactive | inactive | inactive | inactive
CC(C)c1ccc(NC(=O)Nc2ccc(Cn3ncc(N4CCCNCC4)c(Cl)c3=O)cc2)cc1 | 27% | 11 | 2 | 85% (active) | inactive | inactive | inactive | inactive
